The list is not random: actives were taken first. Their share in the collection is about 2.7%.
ATXN2 expr inh – inhibitors of ATXN2 expression; HEK-293 ATXN2-luciferase reporter, luminescence, 24 h; Potency, µM (doses to about 57 µM), without a hit: at the top dose activity change, negative = inhibition, usual class: inhibitors; 360,000 tested, 0.72% active; AID 1745845; also: % is scaled to controls: 0 for no effect and ±100 for the full control effect; nearly all actives have a fitted effect of over 55% in size
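ATXN2-luciferase reporter cells (luciferase flanked by upstream and downstream ATXN2 gene portions) were treated 24 h at 37 °C with compounds at up to 57 uM. SteadyGlo luminescence gave expression; GF-AFC fluorescence gave viability.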
S2 tox – viability counter-screen for ATXN expression inhibitors; Potency, µM (top dose mostly 56.7 µM), most hits filed as cytotoxic; AID 651635; 400,000 tested, 0.49% active; S2 cells (HEK-293 line with an ATXN2-luciferase reporter) viability, CellTiter-Fluor protease fluorescence, 24 h; also: nearly all actives have a fitted effect of over 40% in size
TGFb SMAD3 inh – inhibitors of TGF-b signaling | HepG2 CAGA-GFP TGF-b/SMAD3 reporter, GFP fluorescence, 18 h; TGF-beta stimulated, 500 pg/mL final | 410,000 tested, 1.2% active | Potency, µM (titrated, usually from 46.1 µM), for inactives: top-dose activity, negative = inhibition, actives largely listed as inhibitors; also: % is scaled to controls: 0 for no effect and ±100 for the full control effect; nearly all actives have a fitted effect of over 65% in size
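Using HEPG2 CAGA-GFP reporter cells at 1000 cells/well, we pinned test compounds, stimulated with recombinant TGF-beta (500 pg/mL final) and measured total well GFP after 18 h.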
HepG2 viability – kills HepG2 cells in TGF-b inhibitor counter-screen; HepG2 CAGA-GFP viability, ATP luminescence, 18 h; Potency, µM (doses to about 46.1 µM), inactives show at the top dose activity change, negative = cytotoxicity, most hits filed as cytotoxic; 410,000 tested, 0.76% active
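HepG2 CAGA-GFP cells (1000/well, DMEM with 1% FBS) received compound, then TGF-beta at 500 pg/mL final, and were incubated 18 hours at 37 degrees C. Viability was read by CellTiter-Glo luminescence. Media-only wells were set as complete cell-killing and DMSO as no toxicity.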
ALOX12 inh – inhibitors of human 12S-lipoxygenase ALOX12; P18054; purified 12hLO, xylenol orange hydroperoxide absorbance; 580,000 tested, 1.1% active; Potency, µM (series often up to 108 µM), for the others: at the top dose activity change, negative = inhibition, most hits filed as inhibitors; also: % is scaled to controls: 0 for no effect and ±100 for the full control effect
Target sequence (P18054 whole entry, looked up): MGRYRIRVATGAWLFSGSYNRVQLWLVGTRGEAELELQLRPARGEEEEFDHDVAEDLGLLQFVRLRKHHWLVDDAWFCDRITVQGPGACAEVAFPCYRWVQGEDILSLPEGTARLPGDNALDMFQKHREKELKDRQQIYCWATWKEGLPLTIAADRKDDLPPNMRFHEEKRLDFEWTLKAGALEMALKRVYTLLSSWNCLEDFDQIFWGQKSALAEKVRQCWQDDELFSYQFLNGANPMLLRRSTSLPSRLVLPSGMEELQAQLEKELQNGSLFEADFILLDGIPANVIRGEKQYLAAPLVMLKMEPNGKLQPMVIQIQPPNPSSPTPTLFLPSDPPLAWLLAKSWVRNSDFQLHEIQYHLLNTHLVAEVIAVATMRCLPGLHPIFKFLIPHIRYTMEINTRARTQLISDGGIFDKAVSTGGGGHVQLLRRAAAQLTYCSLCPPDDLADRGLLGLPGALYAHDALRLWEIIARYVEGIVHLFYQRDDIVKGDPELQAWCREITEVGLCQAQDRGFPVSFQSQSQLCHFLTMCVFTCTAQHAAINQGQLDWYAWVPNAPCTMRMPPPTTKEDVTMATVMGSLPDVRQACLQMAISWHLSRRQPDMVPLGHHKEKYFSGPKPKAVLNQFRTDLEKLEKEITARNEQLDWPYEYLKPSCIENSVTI
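Purified human 12hLO at 150 nM in 25 mM Hepes, 0.01% Triton X-100, pH 7.0, preincubated 15 min at room temperature with compound. Reaction started with 40 uM arachidonic acid, 30 min at room temperature. Hydroperoxide measured by Fe-xylenol orange, 573/405 nm absorbance ratio.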
* = called active by the depositor; i = inactive; u = inconclusive; x = no result given; ! = not active in a repeat; [ ] = another dose, or the depositor's remark. Calls follow the shape of the dose curve; as a rule, active = well fitted curve in the direction sought with a large enough effect; inconclusive = small, poorly fitted or top-dose-only effect, or another doubt; inactive = no such curve, though single readings can be large; an effect the other way counts as inactive or inconclusive. Potency is read from the fitted curve at half-maximal effect.

SMILES	ATXN2 expr inh	S2 tox	TGFb SMAD3 inh	HepG2 viability	ALOX12 inh
COc1ccc(-c2nsc3c2NC(=O)CC3c2ccc(OC)cc2)cc1 (centres undefined)	x	x	x	x	0.2%
COC(=O)c1cccc(NC(=O)c2ccc3c(c2)CCC3)c1	x	x	x	x	26.9%
O=C(NC(=S)Nn1cnnc1)c1ccc(F)cc1Cl	-1.7%	i	0.0%	-2.9%	15.8µM*
O=C(CCl)N(C/C=C/c1ccccc1)c1ccc2c(c1)OCCO2	1.34µM*	1.34µM*	u	-2.5%	u
O=c1c(Cl)c(Oc2cccc(F)c2)cnn1-c1ccc(C(F)(F)F)cn1	x	x	x	x	-2.4%
CN(C)CCCN(C(=O)/C=C/c1cccs1)c1nc2c(F)cccc2s1	u	u	17.8µM*	12.6µM*	-23.9%
CCC[C@@H](CNC)NC[C@H](Cc1ccccc1)NCCCCc1ccccc1	25.1µM*	x	u	-123.4%	-3.3%
CC(N)c1cccc(S(N)(=O)=O)c1 (centres undefined)	x	x	x	x	-27.0%
COc1c[nH]n(C2CCCCC2)c(=O)c1=O	0.0%	22.4µM*	-19.0%	11.5%	u
CCCCn1c(N)c(N(C)C(=O)C2Cc3ccccc3C(=O)O2)c(=O)[nH]c1=O (centres undefined)	x	x	x	x	21.7%
CCC(CC)C1C(C#N)=C(N)Oc2n[nH]c(-c3ccccc3)c21 (centres undefined)	u	i	u	8.91µM*	8.3%
COc1ccc(Cn2ccc3nc(C)c(C(=O)N4CCN(c5cc(C)ccc5C)CC4)cc3c2=O)cc1	u	u	15.8µM*	-19.6%	2.6%
CC(C)Oc1ccc(CNC(=O)Cn2c(=O)nc3n2C(=O)N(c2ccccc2)C3)cc1	x	x	x	x	37.9%
O=[N+]([O-])/C=C/c1cn(Cc2ccc(F)cc2)c2ccccc12	u	u	7.94µM*	-58.9%	3.55µM*
CCN1C(=O)[C@H]2[C@@H](c3ccc(-c4ccc(OC)cc4)c(OC)c3)N[C@@](C)(C(=O)OC)[C@H]2C1=O	10.0%	u	17.4%	-6.0%	-6.9%
COc1ccc(/C(O)=C2\C(=O)C(=O)NC2c2ccc(Cl)cc2)cc1F (centres undefined)	x	x	x	x	11.2µM*
COc1ccc(/C=N\NC(=O)COc2ccc(C(C)(C)C)cc2)cc1Cn1nc(C)cc1C	-38.2%	i	5.62µM*	-63.3%	25.5%
CCn1cc2nc(SCc3cc(C)ccc3C)n(Cc3ccc(OC)cc3)c(=O)c2n1	-2.9%	i	-13.6%	-14.5%	-25.2%
COc1ccc(CCCc2nnc(SCC(=O)Nc3cccc(C)c3)o2)cc1C	-0.8%	i	u	-5.1%	u
O=C(O)C(Cc1ccccc1)N1C(=O)/C(=C/c2ccccc2)SC1=S (centres undefined)	-5.7%	u	-11.2%	-22.8%	u
Cc1c(O)cc(C(=O)/C=C/c2ccccc2)cc1Cl	x	x	x	x	-11.7%
COc1cc(/C=C2\CCc3c2nc2ccccc2c3C(=O)O)cc(OC)c1OC	x	x	-23.1%	-5.1%	u
CCOc1cc(/C=N/O)ccc1OCc1ccc([N+](=O)[O-])cc1	11.1%	i	9.7%	-9.6%	17.6%
O=C(NC1CCCCCC1)c1nc(Cc2c[nH]c3ccccc23)no1	x	x	x	x	-5.9%
C=CCC[C@@H](Cc1ccc(F)cc1)C(=O)OC[C@@H](Cc1c[nH]c2ccccc12)NC(=O)[C@H](CC=C)CC(=O)N[C@H](CO)Cc1ccccc1	u	25.1µM*	u	-79.5%	-36.1%
SMILES	ATXN2 expr inh	S2 tox	TGFb SMAD3 inh	HepG2 viability	ALOX12 inh
Cc1cccc(N=C2NN=C(c3ccccc3F)CS2)c1C	15.8%	i	15.4%	-15.4%	-7.7%
CCOc1ccc(Oc2ccccc2NC(=O)CCc2nc3ccccc3c(=O)[nH]2)cc1	x	i	-27.2%	-20.1%	-4.1%
CSc1nc(Nc2ccc(Cl)cc2)c(C#N)c(=O)[nH]1	-10.6%	i	-7.2%	-86.0%	6.31µM*
CCN(CC)C(=O)c1cc2sc3ccccc3c2s1	42.1%	i	-6.9%	-25.9%	15.8µM*
CC1=C[C@@H](CNC(=O)Cn2cnnn2)[C@H](C(C)C)C[C@H]1Cc1nc2ccccc2n1C	x	x	x	x	10.2%[176 µM]
Cc1nnc(N2CCCC(C(=O)NCc3ccccc3)C2)c2nn(-c3ccccc3)c(C)c12 (centres undefined)	6.5%	u	-1.6%	2.2%	-13.1%
C[C@@H]1CN([C@H](C)CO)S(=O)(=O)c2ccc(Br)cc2O[C@@H]1CN(C)Cc1ccc(-c2ccccc2)cc1	u	u	15.8µM*	-57.3%	-9.0%
CCOc1ccc(C2CCCN2C(=O)Cn2cccnc2=O)cc1 (centres undefined)	x	x	x	x	4.3%
O=C(O)c1ccc(/C=C/C(=O)c2ccc(Br)cc2)cc1	x	x	x	x	2.6%
Cc1ccc2nc3c(c(Nc4ccc(O)cc4)c2c1)CCC3	x	u	u	-38.3%	6.7%
CCN(CC)S(=O)(=O)NCc1ccnc(OCc2ccccc2)c1	x	x	x	x	31.1%
CC(C(=O)N1CCNC1=O)N(C)Cc1ccccc1Br (centres undefined)	x	x	x	x	7.4%
COc1cc(C2NC(=O)C(C#N)=C(S)N2c2ccccc2)ccc1OC(C)C (centres undefined)	-5.5%	i	-6.4%	-44.0%	14.1µM*
CC1CCC(C(=O)Nc2ccc(Br)cc2)CC1 (centres undefined)	x	x	x	x	15.3%
O=C(CCc1ncc(-c2ccc(Cl)cc2)o1)NC1CCS(=O)(=O)C1 (centres undefined)	x	x	x	x	4.4%
CCCNc1nc(-c2ccc3[nH]c(=O)oc3c2)cs1	x	x	x	x	12.6µM*
O=c1[nH]c2ccccc2n1CCCN1CCN(C(c2ccccc2)c2ccccc2)CC1	31.6µM*	u	x	x	x
Cc1noc2ncnc(N3CCCC(C(=O)Nc4cccc(C(F)(F)F)c4)C3)c12 (centres undefined)	20µM*	x	u	-13.2%	-2.5%
CCOc1cc(N2CCOCC2)c(OCC)cc1NC(C)C(=O)N1CCN(CC)CC1 (centres undefined)	-25.7%	i	u	2.5%	3.16µM*
N#CCSc1ccccc1C(=O)Nc1ccc2c(c1)CCC2	x	x	x	x	1.12µM*
Cc1cc(C=C(C#N)C#N)c(C)n1-c1ccncc1	x	x	x	x	-40.9%
Cc1ccc(-n2c(-c3ccc(Br)cc3)c[n+]3c2CCc2ccc4cccnc4c2-3)cc1	5.01µM*	14.1µM*	3.16µM*	8.91µM*	u
COc1ccc(C(=O)c2c(N)c(C(=O)Nc3ccccc3)c3ccccn23)cc1	x	x	x	x	23.6%
CCN(CC(=O)Nc1ccc(OC)cc1)C(=O)c1ccc2c(c1)NC(=O)CS2	-8.9%	i	-22.3%	-6.8%	8.91µM*
Cc1nn2c(c1-c1ccccc1[S+](C)(=O)[O-])N(Cc1ccc(C(=O)O)s1)CCC2	x	x	x	x	31.6µM*
CCC1CCCCN1CCCNC(=O)c1ccc2c(c1)N(Cc1ccc(Cl)cc1)C(=O)c1ccccc1S2(=O)=O (centres undefined)	28.2µM*	i	u	11.2µM*	-33.3%
CC(Oc1ccc(F)cc1)C(=O)Nc1cc(S(=O)(=O)N2CCCCC2)ccc1N1CCOCC1 (centres undefined)	-10.7%	i	9.7%	-4.6%	u
CCCCn1c(=O)[nH]c(=O)c2c1nc(CCC(=O)N1CCCCC1C)n2CC(C)C (centres undefined)	x	x	x	x	-0.3%
C/C(=N\NC(=O)C1CC1)c1ccc2ccccc2c1	x	x	x	x	-5.8%

Bioassay records: PubChem, National Center for Advancing Translational Sciences (NCATS)
